Sampled rows, rich in hits. Any-hit rate of the full collection: about 9.3%.
FLuc counter: qHTS profiling assay for firefly luciferase inhibitor/activator using purifed enzyme and Km concentrations of substrates (counterscreen for miR-21 project); purified FLuc, Km substrates, luminescence inhibition; Potency, µM (series often up to 57.5 µM), for inactives: top-dose activity change, negative = inhibition, most hits filed as inhibitors; Luciferin 4-monooxygenase (Photinus pyralis), P08659; hit rate 6.9% among 360,000;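 further: plate controls were vehicle for no effect and reference inhibitor for full effect; nearly all actives have a fitted effect of over 55% in size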
Target sequence (P08659 whole entry, looked up): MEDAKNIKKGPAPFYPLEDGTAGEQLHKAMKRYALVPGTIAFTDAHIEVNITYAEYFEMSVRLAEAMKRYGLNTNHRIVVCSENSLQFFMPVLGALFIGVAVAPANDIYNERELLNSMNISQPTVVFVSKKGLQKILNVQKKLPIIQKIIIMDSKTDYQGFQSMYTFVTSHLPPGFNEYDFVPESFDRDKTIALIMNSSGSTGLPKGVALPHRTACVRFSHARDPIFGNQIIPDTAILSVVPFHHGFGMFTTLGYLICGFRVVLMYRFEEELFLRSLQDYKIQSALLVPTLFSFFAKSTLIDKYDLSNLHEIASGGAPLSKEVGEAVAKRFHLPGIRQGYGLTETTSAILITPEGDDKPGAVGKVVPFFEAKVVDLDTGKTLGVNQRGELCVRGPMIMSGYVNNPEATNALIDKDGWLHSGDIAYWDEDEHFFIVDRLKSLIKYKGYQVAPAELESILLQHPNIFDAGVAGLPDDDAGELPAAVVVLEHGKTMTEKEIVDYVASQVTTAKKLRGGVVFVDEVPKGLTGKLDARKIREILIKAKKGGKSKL
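Purified P. pyralis luciferase, 10 nM final, with Km-level 10 uM D-luciferin and 10 uM ATP in 50 mM Tris acetate pH 7.5, 10 mM Mg acetate, 0.01% Tween-20, 0.05% BSA; 6-point qHTS titration about 60 µM downward; luminescence read.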
ELG1 genotoxic: qHTS screen for small molecules that induce genotoxicity in human embryonic kidney (HEK293T) cells expressing luciferase-tagged ELG1; hit rate 1.3% among 330,000; AID 504466, 2011; HEK293T ELG1-luciferase reporter, luminescence, 16 h; Potency, µM (doses to about 46 µM), without a hit: at the highest dose activity change, positive = activation, usual class: activators; further: % of control where 0% means no effect; nearly all actives have a fitted effect of over 60% in size
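16 hr compound incubation (37 °C, 5% CO2) of HEK293T cells carrying luciferase-tagged ELG1; luciferase then measured by ONE-Glo luminescence after 30 min at RT.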
ELG1 repair inh: qHTS screen for small molecules that inhibit ELG1-dependent DNA repair in human embryonic kidney (HEK293T) cells expressing luciferase-tagged ELG1. HEK293T ELG1-luciferase reporter, luminescence, 16 h; DNA damage induced by 5-fluorouridine. Potency, µM (highest dose often 46.1 µM), without a hit: at the highest dose activity change, negative = inhibition, usual class: inhibitors. hit rate 2.3% among 330,000; further: on the % scale 0 is the no-effect control and ±100 the full control effect; nearly all actives have a fitted effect of over 55% in size
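In this reporter screen, reduction of luminescence relative to DMSO vehicle indicated activity. Compounds and 5-fluorouridine were added together to 2,000 cells per well, incubated for 16 hr at 37 °C, then developed with ONE-Glo.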
Rab9 promoter act: qHTS Assay for Rab9 Promoter Activators | Potency, µM (series often up to 9.22 µM), inactives show at the top dose activation, negative = inhibition, actives largely listed as activators | Huh7 Rab9 promoter-luciferase reporter, luminescence, 24 h | hit rate 2.8% among 320,000; further: % of control where 0% means no effect; nearly all actives have a fitted effect of over 60% in size
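Luciferase signal after 10 min detection reagent at ambient indicates Rab9 promoter upregulation; stably transfected Huh7 cells were treated 24 h with compound in DMSO at 37 °C, 5% CO2.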
NPC1 promoter act: qHTS Assay for NPC1 Promoter Activators; Huh7 NPC1 promoter luciferase reporter, 24 h; Potency, µM (highest dose often 9.22 µM), for inactives: top-dose activation, usual class: activators; hit rate 2.4% among 320,000; AID 485313, 2010; further: % of control where 0% means no effect; nearly all actives have a fitted effect of over 60% in size
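Luciferase expression driven by the NPC1 promoter was measured in stably transfected Huh7 cells after a 24 h compound incubation, using a luciferase reagent and a luminescence read.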
SMN2 splice enh: qHTS Assay for Enhancers of SMN2 Splice Variant Expression | Potency, µM (series often up to 46.1 µM), inactives show top-dose activity change, positive = activation, hits mostly activators | hit rate 2.8% among 210,000 | HEK293 SMN2-luciferase splicing reporter, luminescence, 30-36 h; further: % of control where 0% means no effect; nearly all actives have a fitted effect of over 55% in size
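HEK293 cells carry an SMN2 […]–luciferase reporter in which exon 7 inclusion puts luciferase in frame. Cells were plated 10-12 h before compound addition, then incubated 30-36 h at 37C. ONE-Glo luminescence was read; sodium butyrate at 4.5 mM final served as control.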
* marks the source's active call; other numbers are inactive results; ? = inconclusive; . = no result given; [ ] = another dose, or the depositor's remark. The call rests on the fitted dose curve; in most records, active means well fitted curve in the direction sought with a large enough effect; inconclusive means small, poorly fitted or top-dose-only effect, or another doubt; inactive means no such curve, though single readings can be large; an effect the other way counts as inactive or inconclusive. Potency means the concentration at half of the fitted maximal effect.

SMILES | FLuc counter | ELG1 genotoxic | ELG1 repair inh | Rab9 promoter act | NPC1 promoter act | SMN2 splice enh
C=CCn1c(SCC(=O)Nc2cc3oc4ccccc4c3cc2OC)nnc1-c1cnccn1 | ? | -15% | 12µM* | -17% | 5% | .
C=CCc1c(C)nc2c(-c3ccccc3)cnn2c1N1CCOCC1 | 2.4µM* | 10µM* | ? | 1.6µM* | 2.8µM* | .
CC(C)COc1ccc(Br)cc1CNC(C)(C)C | 0% | -12% | -2% | 10% | 0% | .
Cc1ccc(/C=N/Nc2ccc(Cl)c(C(=O)O)c2)s1 | 4.8µM* | ? | ? | 0.32µM* | 0.32µM* | 0.89µM*
O=C(c1ccccc1C(F)(F)F)N1CCN(S(=O)(=O)c2ccccc2)CC1 | 2% | -6% | 21µM* | 4% | -2% | -7%
CC(=O)NC12CC3CC(C1)CC(C(=O)OCC(=O)c1ccc4c(c1)OCCO4)(C3)C2 | 0.24µM* | ? | ? | 0.1µM* | 0.5µM* | -2%
S=C(NCc1cccs1)Nc1ccc(Br)cc1Cl | ? | 5% | 6% | 23% | 16% | 5%
N/C(CC(=O)Nc1ccc(F)cc1F)=N\OC(=O)c1cccs1 | -6% | -3% | -1% | 0% | -2% | .
O=C(O)c1ccc(COc2ccc3ccccc3c2)o1 | 19µM* | ? | ? | ? | ? | .
CCOc1cccc(-c2csc(C3COc4ccccc4O3)n2)c1 (configuration not stated) | 2.1µM* | ? | ? | 4µM* | ? | 4µM*
O=C(CSc1ccccc1)Nc1nnc(C2CC2)s1 | 0% | 4% | 5% | 17% | 0% | .
OCC1(Cc2ccccc2C(F)(F)F)CCN(Cc2ccccc2)CC1 | -1% | -8% | -2% | -9% | -2% | .
O=C(Nc1ccc(F)cc1)c1nsc(Cl)c1Cl | 4.8µM* | ? | ? | 3.2µM* | 3.5µM* | 11µM*
O=C(NNC(=O)c1ccco1)c1ccccc1 | -2% | 13% | ? | -3% | 0% | ?
CCOc1ccc(OCc2ccc(C(=O)O)o2)cc1 | 3.4µM* | ? | ? | 0.28µM* | ? | 0.89µM*
CCOc1ccc2nc3sc(C(=O)N4CCOCC4)c(N)c3cc2c1 | 1.5µM* | 2% | 10% | 0.56µM* | 0.56µM* | 1.3µM*
Cn1c(=O)c2c(nc(N3CCN(Cc4ccccc4)CC3)n2CCCc2ccccc2)n(C)c1=O | 8% | -10% | 12µM* | -7% | -2% | -35%
O=C(CCn1c(=O)sc2ccccc21)NCc1cccs1 | 2% | -2% | 8% | 2% | -3% | -17%
Cc1ccc(NC(=S)NC(=O)c2ccc(Br)o2)c(C)c1 | 9.5µM* | ? | ? | 2.8µM* | ? | 8.9µM*
Cc1ccc(S(=O)(=O)N2CN(CC3CCCO3)c3nc4ccccc4nc32)cc1 (configuration not stated) | -1% | 2% | 12% | 0% | -1% | .
CC(=O)Nc1ccc(NC(=O)C(C)OC(=O)CCc2nc3ccccc3s2)cc1 (configuration not stated) | 8% | 1% | 13% | 4% | -3% | -2%
Cc1nnc(NC(=O)CSc2n[nH]c(-c3ccccc3C)n2)s1 | -1% | 4% | ? | -12% | 1% | .
NC(=O)[C@H]1CC2(CC(c3cccc(NC(=O)COc4ccc(Cl)cc4)c3)=NO2)CN1C(=O)[C@H]1CCC(=O)N1 (some centres not stated) | 12µM* | 2% | 8% | -8% | -1% | .
COc1ccc(C)cc1-n1ccn(CC(=O)Nc2ccc(Br)cc2F)c(=O)c1=O | 6% | 1% | -1% | -3% | -3% | .
CN1CCN(C(=O)c2ccc(-c3cccs3)s2)CC1 | 11µM* | ? | ? | 2.2µM* | 1.8µM* | .
SMILES | FLuc counter | ELG1 genotoxic | ELG1 repair inh | Rab9 promoter act | NPC1 promoter act | SMN2 splice enh
COc1ccc2c(c1)C(=O)[C@H](OC(=O)NS(=O)(=O)c1ccc(C)cc1)[C@@H](c1ccc(OC)c(Br)c1)O2 | . | . | . | . | . | -7%
CCc1ccc(-c2cc3c(=O)n(CC(=O)N4CCCC4)nc(C)n3n2)cc1 | ? | 3% | -2% | 8% | 3% | .
CN(Cc1nc(-c2cccc(Cl)c2)no1)C1CCOCC1 | ? | ? | ? | 2µM* | ? | .
COc1ccc(CNC(=O)CCCCCNC(=O)N2CCn3c2nc2ccccc23)cc1 | 17µM* | 0% | -2% | -2% | -14% | .
CCS(=O)(=O)N1Cc2ccccc2CC1C(=O)Nc1nc2ccccc2[nH]1 (configuration not stated) | 15µM* | ? | ? | 20% | 24% | ?
COCc1c(C(=O)OCC(=O)c2c(N)n(CC(C)C)c(=O)n(C)c2=O)oc2ccccc12 | 9% | -6% | ? | -5% | 0% | -42%
CC(=O)Nc1ccc(NC(=O)c2cccc3ccccc23)cc1 | 2% | -23% | -1% | -5% | -4% | .
C/C(=N\NC(=O)c1cccc(Br)c1)c1cccc(NC(=O)c2ccc(C)o2)c1 | 17µM* | -2% | ? | 2% | 0% | -1%
COc1cc(/C=N/NC(=O)c2cccnc2)ccc1OC(=O)c1ccc2c(c1)OCO2 | 4% | 3% | 8% | -4% | -1% | 5%
COc1ccc(CNC(=O)CN2C(=O)c3cccnc3Oc3ccc(C)cc32)cc1 | -6% | . | . | . | . | .
COc1ccc(OC(=O)COc2ccc(C)cc2)cc1 | ? | 5% | -7% | -1% | 15% | 3%
CS(=O)(=O)N(CC(=O)N1CCCC1)c1cc(Cl)ccc1Cl | 0% | -1% | 0% | -1% | 1% | .
c1ccc(-c2ccccn2)nc1 | 3% | -1% | -1% | -4%[46.1 µM] | -3%[46.1 µM] | -9%
O=C(Nc1cccc(F)c1)N1CCC2(CC1)CCN(C(=O)c1ccco1)CC2 | . | . | . | . | . | -15%
COc1ccc(-c2cc(C)no2)cc1S(=O)(=O)N1CCN(C(=O)c2ccco2)CC1 | 1% | 0% | 5% | -2% | -2% | .
CCOc1cc(/C=C2\SC(=S)N(Nc3ccccc3)C2=O)ccc1O | 6.7µM* | ? | ? | 5% | ? | -9%
O=C(Oc1cccc(Cl)c1)N1CCOCC1 | -2% | -1% | -3% | -1% | 0% | .
CC(C)c1noc(-c2ccccc2OCC(=O)Nc2ccccc2[N+](=O)[O-])n1 | -13% | . | . | . | . | .
CCNc1ccc(C(=O)OCC)cc1NC(=O)c1cccc(S(=O)(=O)N(C)c2ccccc2)c1 | -1% | -1% | 7.3µM* | -9% | -2% | -20%
Cc1cc(NC(=O)c2cc(CC(C)C)on2)no1 | 11µM* | 13µM* | ? | 3% | 2% | 21%

Bioassay records as filed in PubChem.
